Data reported in PubChem BioAssay AID602393 (Broad Institute, 2012).
Out of some 350,000 compounds screened, about 7,000 (2%) were called active. The full list was thinned out, with actives kept by preference. Unmarked numbers belong to inactive results. Rule as the data show it: active = activation above about 40%; inconclusive = no clear call, values can overlap the other calls; inactive = below that.

assay: Bmi1 luciferase reporter increase in mESCs, primary screen, esBAF inhibitor project, mouse ES cells, Bmi1 luciferase knock-in, single point (AID 602393); settings: 24 h, at 12.5 µM, hits give high values, 100% = twice the neutral-well signal;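 also: 0% = median of the plate's neutral control wells and 100% = double that signal; a rise in the Bmi1 reporter signal indicates esBAF inhibition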

Structure (SMILES)	reporter increase
CC(C)CC#Cc1cnc2c(c1)C(=O)N([C@H](C)CO)C[C@H](C)[C@@H](CN(C)Cc1ccccc1C(=O)O)O2	-5.98%
CS(=O)(=O)Nc1ccc(C2=NN(S(C)(=O)=O)C(c3cccs3)C2)cc1 (stereo not drawn)	58.2% (active)
COCCNC(=O)C[C@H]1CC[C@@H]2[C@@H](COc3ccc(NC(=O)C4CCOCC4)cc3C(=O)N2C)O1	0.774%
C[C@@H]1CN([C@H](C)CO)S(=O)(=O)c2ccc(C#C[C@@H](C)O)cc2O[C@H]1CN(C)CC1CC1	2.12%
COc1cc(/C=N/N2CCN(c3ccccc3)CC2)ccc1OC(C)=O	7.78%
C[C@H](CO)N1C[C@H](C)[C@@H](CN(C)Cc2ccc(Oc3ccccc3)cc2)OCc2cn(nn2)CCCC1=O	0.422%
Brc1ccccc1C1N=C(c2ccccc2)NO1 (stereo not drawn)	54.3% (active)
C[C@H]1CN([C@@H](C)CO)C(=O)Cc2cc(NC(=O)Nc3cccc4ccccc34)ccc2O[C@@H]1CN(C)C	-2.18%
CCCNC(=O)Nc1ccc2c(c1)C(=O)N(C)C[C@H](OC)[C@H](C)CN(Cc1cccnc1)[C@@H](C)CO2	-1.39%
O=C(Cc1ccccc1)N1C[C@@H]2[C@H](c3ccccc31)[C@@H](CO)N2C(=O)Nc1ccc(F)cc1	-2.51%
CC=Cc1ccc2n(c1=O)C[C@@H]1[C@@H](CO)[C@H](C(=O)NCCCN3CCOCC3)[C@H]2N1Cc1cocn1 (mixture of isomers)	-2.98%
Cc1ccn(CCC(=O)N2c3ccccc3CC2C)n1 (stereo not drawn)	0.95%
O=C(C[C@H]1C=C[C@H](NC(=O)Nc2ccc(C(F)(F)F)cc2)[C@@H](CO)O1)NCCN1CCCC1	3.94%
Cc1ccc(C(=O)COC(=O)c2cccc(N3C(=O)c4c(C)nc5ccccc5c4C3=O)c2)cc1C	21.8% (active)
O=C(OCc1ccccc1F)c1ccc2c(c1)OCCO2	58.2% (active)
COc1cccc(CNC(=O)[C@@H]2[C@@H](CO)[C@@H]3Cn4c(ccc(-c5ccncc5)c4=O)[C@H]2N3C(C)=O)c1	5.45%
CN(Cc1ccccc1)c1nc2c(c(=O)[nH]c(=O)n2C)n1CCSc1nc2ccccc2[nH]1	5.78%
COc1ccc(N(CCC(=O)NCCc2ccccc2)S(=O)(=O)c2ccc(C)cc2C)cc1	77.9% (active)
CC(=O)N(C)C[C@@H]1Oc2cc(-c3cccnc3)ccc2S(=O)(=O)N([C@H](C)CO)C[C@H]1C	2.38%
O=C(NNC(=S)NC1CCCCC1)c1ccccc1Cl	12.8%
CCn1c(Cc2cccs2)nnc1SCC(=O)c1ccc(C)cc1	25.1%
C[C@@H]1CCCCO[C@@H](CN(C)S(=O)(=O)c2cn(C)cn2)[C@@H](C)CN([C@H](C)CO)C(=O)c2cc(NC(=O)c3ccncc3)ccc2O1	2.55%
CC(=O)c1cccc(NC(=O)Nc2ccc(C)cc2)c1	42.2% (active)
C[C@H](NC(=O)C[C@@H]1C=C[C@H](NC(=O)CN2CCOCC2)[C@H](CO)O1)c1ccccc1	-6.32%
Cc1ccc(NC(=O)c2ccc(Cl)nc2)cc1S(=O)(=O)N1CCOCC1	0.751%
C[C@H](NC(=O)C[C@@H]1CC[C@@H]2[C@H](COC[C@@H](O)CN2C(=O)Nc2cc(Cl)cc(Cl)c2)O1)c1ccccc1	-3.61%

Structure (SMILES)	reporter increase
Cc1ccc(C2=Nc3c(ccc4ccccc34)C(c3ccncc3)=NN2)cc1	10%
COc1ccc(-c2ccc([C@@H]3[C@@H](CO)N4CCCCN(C(=O)NC(C)C)C[C@H]34)cc2)cc1	-0.595%
C[C@@H]1CN([C@H](C)CO)C(=O)CCCn2cc(nn2)CO[C@@H]1CN(C)C(=O)c1ccc2ccn(C)c2c1	-1.71%
CC(C)NC(=O)N(C)C[C@@H]1Oc2c(cccc2N(C)C)C(=O)N([C@@H](C)CO)C[C@H]1C	-5.01%
O=C(COc1ccccc1Cl)N1CCCCCCC1	5.02%
COCC(=O)NC[C@@H]1[C@@H](c2ccc(C3=CCCC3)cc2)[C@@H](CO)N1C(C)=O	2.64%
CCC(=O)NC[C@H]1[C@@H](c2ccc(C3=CCCC3)cc2)[C@@H](CO)N1C(=O)C1CC1	0.745%
O=C(Nc1cccc([N+](=O)[O-])c1)Nn1cnnc1	9.77%
O=C(NC1CCCCCC1)C1CCN(C(=O)c2ccc(Cl)cc2)CC1	1.61%
Cc1cc(OCc2cc(C(=O)NCc3cc(C(C)C)no3)no2)cc(C)c1Cl	81.9% (active)
CCC(=O)N1[C@@H]2c3ccc(-c4ccc(F)cc4)c(=O)n3C[C@H]1[C@H](CO)[C@H]2C(=O)N(C)C	-3.81%
C[C@@H]1CN([C@H](C)CO)C(=O)c2ccccc2-c2ccccc2CO[C@H]1CN(C)C(=O)CCC(F)(F)F	-0.31%
Cc1ccc(C(=O)Nc2ncccc2C)cc1S(=O)(=O)N1CCOCC1	3.68%
CC(Oc1cccc(NC(=O)c2cccs2)c1)C(=O)c1ccccc1 (stereo not drawn)	5.41%
Cc1cccc(-c2nc3ccc(C(=O)NCCN4CCN(C)CC4)cc3nc2-c2cccc(C)c2)c1	-7.08%
CCCNC(=O)C[C@@H]1CC[C@H]2[C@H](COc3ccc(NS(=O)(=O)c4ccccc4C)cc3C(=O)N2C)O1	0.502%
COc1ccc(Cc2nnc(NC(=O)c3ccc(OC)cc3OC)s2)cc1	60.8% (active)
COCC(=O)N1C[C@H](C)[C@@H](OC)CN(C)C(=O)c2cc(NC(=O)c3ccc(OC)cc3)ccc2OC[C@H]1C	-1.57%
Cc1noc(C)c1CCC(=O)N1CCCC(CO)(Cc2ccccc2)C1 (stereo not drawn)	73.8% (active)
CNC[C@H]1OCCCC[C@@H](C)Oc2ccc(NC(=O)c3ccccc3)cc2C(=O)N([C@@H](C)CO)C[C@H]1C	9.15%
COc1ccc(/C=N/OCc2ccccc2C#N)c(OC)c1	82.2% (active)
COc1ccccc1C#Cc1ccc2c(c1)O[C@@H](CN(C)Cc1cncnc1)[C@H](C)CN([C@@H](C)CO)S2(=O)=O	8.66%
N#CNC1=NCN(CCc2ccccc2)CN1	-7.73%
COc1ccc(NC(=O)N(C)C[C@H]2OCCCC[C@@H](C)Oc3ccc(NC(=O)Nc4ccc5c(c4)OCO5)cc3C(=O)N([C@H](C)CO)C[C@@H]2C)cc1	49.3% (active)
Cc1nnc(NC(=O)c2ccc3nccnc3c2)s1	16.2%
CN(C)CC(=O)Nc1ccc2c(c1)[C@@H]1C[C@H](CC(=O)NCc3ccc(-c4ccccc4)cc3)O[C@@H](CO)[C@@H]1O2	16%

Structure (SMILES)	reporter increase
CCN(c1cccc(C)c1)S(=O)(=O)c1ccc(-c2coc(C)n2)cc1	2.04%
CN(c1ccccc1)S(=O)(=O)c1cccc(NC(=O)Cc2ccc(Cl)cc2)c1	-11.6%
COc1ccc(C2=NN(C(C)=O)C(c3ccccc3)C2)cc1 (stereo not drawn)	53.9% (active)
COc1ccc(C2CC(c3ccccc3)=NN2C(=O)CSc2nccc(=O)[nH]2)cc1 (stereo not drawn)	11.5%
COc1ccccc1Nc1ncnc2c1oc1ccccc12	75.2% (active)
Cc1cccc(S(=O)(=O)N[C@H]2CC[C@@H](CCNS(=O)(=O)c3ccccc3F)O[C@H]2CO)c1	-0.839%
CSc1ncc(C(=O)NCCCc2ccccc2)c(C)n1	5.19%
S=C(NCCC1=CCCCC1)Nc1ccccc1	51.5% (active)
COC(=O)C[C@@H]1CC[C@@H]2[C@H](COc3ccc(NC(=O)c4ccccc4OC)cc3C(=O)N2C)O1	-4.7%
C[C@@H]1CCCCO[C@H](CN(C)C(=O)CCCN(C)C)[C@H](C)CN([C@@H](C)CO)C(=O)c2cc(NS(=O)(=O)c3ccc(Cl)cc3)ccc2O1	2.25%
O=C(C[C@@H]1CC[C@H]2[C@@H](COC[C@H](O)CN2C(=O)Nc2ccccc2)O1)NCc1ccccc1F	4.71%
CCCN1[C@H](C(=O)NCC)[C@@H](CO)[C@@H]2Cn3c(ccc(C4=CCCC4)c3=O)[C@@H]21	-2.59%
C/C=C/c1ccc([C@@H]2[C@@H](CN(C)C(C)=O)N(C(=O)C3CC3)[C@H]2CO)cc1	-1.72%
COc1ccc(NC(=O)N(C)C[C@@H]2OCc3ccccc3-c3c(n(C)c4ccccc34)C(=O)N([C@H](C)CO)C[C@H]2C)cc1	-4.05%
COc1ccc(-c2noc(CCC(=O)N3CCN(c4cccc(C)c4)CC3)n2)cc1	-6.31%
Cc1ccc(S(=O)(=O)N[C@H]2CC[C@H](CC(=O)NCc3ccccc3F)O[C@@H]2CO)cc1	-2.95%
COc1ccc2nc(N3C(=O)C(O)=C(C(=O)c4ccco4)C3c3ccco3)sc2c1 (stereo not drawn)	-10.8%
CNC[C@H]1Oc2cc(-c3cccnc3)ccc2S(=O)(=O)N([C@@H](C)CO)C[C@H]1C	3.67%
CN1CCc2ccccc2C1Cc1ccccc1NC(=O)c1sc2ccccc2c1Cl (stereo not drawn)	51%
CCOC(=O)C1(C)CCCN(C(=O)c2cccc(Cl)c2)C1 (stereo not drawn)	-1.3%
C[C@H](CO)N1C[C@H](C)[C@@H](CN(C)S(=O)(=O)c2ccc(Cl)cc2)Oc2ccc(NS(=O)(=O)c3cccs3)cc2CC1=O	6.86%
Cc1ccccc1-c1nnn(CC(=O)c2ccc(S(=O)(=O)N3CCCC3)cc2)n1	5.35%
O=C(Nc1ccc(F)cc1)N[C@H]1C=C[C@@H](CC(=O)N2CCOCC2)O[C@H]1CO	-15.4%
Cc1cc(NC(=O)c2cc3ccccc3o2)no1	20.5%
COc1ccc(NC(=O)N2C[C@H](O)COC[C@@H]3O[C@@H](CC(=O)NCc4ccccc4OC)CC[C@H]32)cc1	2.12%
CCCC(=O)Nc1ccc2c(c1)C(=O)N(C)[C@@H]1CC[C@H](CC(=O)NCCN3CCCCC3)O[C@@H]1CO2	0.938%
